# Measured values as given in PubChem BioAssay.
# Assay: EMT-state selective cytotoxicity in co-culture – imaging, PC-3E GFP, TEM4-18 mCherry, primary screen (AID 1345086);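 also: cells exposed to compound for 72 h before imaging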
# Conditions: PC-3E GFP / TEM4-18 mCherry co-culture, imaging cell counts; measured here: epithelial PC-3E GFP cell survival; at 1 µM
row,SMILES,normalised cell number
1,Cc1ccc(S[C@H]2OC(COCc3ccccc3)C(O)[C@@H]3OC(=O)N[C@H]23)cc1 (stereo partly drawn),0.9
2,COc1cc(O)c(C(C)=O)c(O)c1,0.97
3,CC(=O)O[C@H]1CC2CCC3C(CC[C@@]4(C)C3C[C@H]([N+]3(C)CCCCC3)[C@@H]4OC(C)=O)[C@@]2(C)C[C@@H]1N1CCCCC1 (stereo partly drawn),1.03
4,C[C@@H](Oc1ccc(Oc2ccc3ncc(Cl)nc3c2)cc1)C(=O)O,1.19
5,Cc1cn(CC(=O)O)c(=O)[nH]c1=O,1.15
6,C=C1C2=C(C(=O)N1OC)[C@H](O)[C@](C)(O)[C@H](CCCCC)O2,1.01
7,CC(=O)OCC[C@H](C)CCC=C(C)C,1
8,O=C1C=CC2=C3c4cc(O)c(O)cc4C[C@@]3(O)COC2=C1,1.07
9,O=C1CC(c2ccc(O)cc2)Oc2ccccc21 (stereo not drawn),1.01
10,COc1cc(OC)c2c(c1)OC(c1ccccc1)CC2=O (stereo not drawn),0.99
11,CC(=O)OC1CC(C)OC(=O)CCC(O)CC1=O (stereo not drawn),0.98
12,CC(C)/C(O)=C1/C(=O)O[C@@H](c2ccoc2)[C@]2(C)C(O)[C@@H](O)[C@@]34OC5(C)OC67CC(C)(C(O)[C@]6(O)[C@@H](O)[C@]3(O5)C12)[C@H](CC(=O)O)C74C (stereo partly drawn),1
13,CO[C@H]1/C=C/C[C@@H](C)OC(=O)c2c(O)cc(O)cc2CC(=O)CCC1,0.98
14,C[C@]12C=CC(=O)NC1CCC1C2CC[C@@]2(C)C1CC[C@@H]2C(=O)Nc1cc(C(F)(F)F)ccc1C(F)(F)F (stereo partly drawn),1.1
15,O=c1c(-c2ccc(O)cc2)coc2c(C3O[C@H](CO)[C@@H](O)[C@H](O)[C@H]3O)c(O)ccc12 (stereo partly drawn),1.12
16,COc1ccc(-c2cc(=O)c3c(O)cc(OC)cc3o2)cc1,1.08
17,c1ccc(SCC2CCCNC2)cc1 (stereo not drawn),1.24
18,CCO[C@H]1OC(C(=O)OC)C(OC(=O)CCC(=O)O)[C@H](OC(=O)c2ccccc2)[C@@H]1OC(=O)c1ccccc1 (stereo partly drawn),1.18
19,CC(C)CCCC(C)C1CCC2C3CC[C@H]4CC(=O)CC[C@]4(C)C3CC[C@]12C (stereo partly drawn),1.04
20,CC(CCC(=O)O)[C@H]1CCC2C3C(C[C@H](O)[C@@]21C)[C@@]1(C)CC[C@@H](O)C[C@H]1C[C@H]3O (stereo partly drawn),1.01

row,SMILES,normalised cell number
1,C[C@@H]1CC[C@H]2C(C)(C)C3CC12CC[C@@]3(C)O (stereo partly drawn),0.93
2,COc1cc2c(cc1OC)C1C(=O)c3c(O)cc4c(c3OC1CO2)C=CC(C)(C)O4 (stereo not drawn),0.94
3,COC(=O)C1O[C@H](OCc2ccc(OC)cc2)[C@@H](OC(=O)c2ccccc2)[C@@H](OC(=O)c2ccccc2)C1O (stereo partly drawn),1.32
4,CCN1CC(CCN2CCOCC2)C(C(c2ccccc2)c2ccccc2)C1=O (stereo not drawn),1.12
5,CC(=O)OCC(=O)[C@@]1(O)CCC2C3C[C@H](C)C4=CC(=O)C=CC4(C)C3[C@@H](O)CC21C (stereo partly drawn),1.16
6,NC(=O)NCCCC(N)C(=O)O (stereo not drawn),1.03
7,CC(C)CC1OC23SCC(c4ccccc4)N2C(=O)C1C(C)(C)S3 (stereo not drawn),1.15
8,O=C(O)c1cn(C2CC2)c2cc(N3CCN(c4ccc(Cl)cc4Cl)CC3)c(F)cc2c1=O,1
9,C/C=C/C1=CC(=O)[C@H](O)[C@H]1O,1.04
10,COc1c(N2CC[C@@H](CN)C2)c(F)cc2c(=O)c(C(=O)O)cn(CCCN3C(=O)c4ccccc4C3=O)c12,1.03
11,O=C(O)CCC(=O)OC1C(CO)O[C@H](Sc2ccccc2)[C@H]2NC(=O)O[C@@H]12 (stereo partly drawn),0.84
12,C=C1OC(=O)[C@]2([C@H](C)C=C[C@H](O)[C@@H]2O)[C@@H]1O,1
13,CC(=O)O[C@H]1C[C@@]2(C)C(CCC3[C@@]4(C)C=CC(=O)[C@@H](C)C4[C@H](OC(C)=O)C(=O)[C@@]32C)/C1=C(/CCC=C(C)C)C(=O)O (stereo partly drawn),0.92
14,CC1CN(c2c(F)c(N)c3c(=O)c(C(=O)O)cn(C4CC4)c3c2F)C[C@H](C)N1 (stereo partly drawn),1.03
15,COC1=CC(=O)OC1(O)C(C)C (stereo not drawn),0.83
16,COCC1O[C@@H](OC)[C@@H](OCc2ccccc2)[C@@H](OCc2ccccc2)C1O (stereo partly drawn),1.18
17,Clc1ccc2ncc(Cl)nc2c1,0.91
18,O=Cc1ccccc1O[C@@H]1O[C@H](CO)[C@H](O)[C@@H](O)[C@H]1O,0.92
19,O=C(Nc1ccccc1)Nc1ccc(CO)cc1,1.24

# Same assay, conditions: PC-3E GFP / TEM4-18 mCherry co-culture, imaging cell counts; measured here: mesenchymal TEM4-18 mCherry cell survival; at 1 µM
row,SMILES,normalised cell number
1,Cc1ccc(S[C@H]2OC(COCc3ccccc3)C(O)[C@@H]3OC(=O)N[C@H]23)cc1 (stereo partly drawn),0.96
2,COc1cc(O)c(C(C)=O)c(O)c1,0.97
3,CC(=O)O[C@H]1CC2CCC3C(CC[C@@]4(C)C3C[C@H]([N+]3(C)CCCCC3)[C@@H]4OC(C)=O)[C@@]2(C)C[C@@H]1N1CCCCC1 (stereo partly drawn),0.88
4,C[C@@H](Oc1ccc(Oc2ccc3ncc(Cl)nc3c2)cc1)C(=O)O,1.03
5,Cc1cn(CC(=O)O)c(=O)[nH]c1=O,0.99
6,C=C1C2=C(C(=O)N1OC)[C@H](O)[C@](C)(O)[C@H](CCCCC)O2,1.15
7,CC(=O)OCC[C@H](C)CCC=C(C)C,1.13
8,O=C1C=CC2=C3c4cc(O)c(O)cc4C[C@@]3(O)COC2=C1,1.38
9,O=C1CC(c2ccc(O)cc2)Oc2ccccc21 (stereo not drawn),1.08
10,COc1cc(OC)c2c(c1)OC(c1ccccc1)CC2=O (stereo not drawn),1.08
11,CC(=O)OC1CC(C)OC(=O)CCC(O)CC1=O (stereo not drawn),0.96
12,CC(C)/C(O)=C1/C(=O)O[C@@H](c2ccoc2)[C@]2(C)C(O)[C@@H](O)[C@@]34OC5(C)OC67CC(C)(C(O)[C@]6(O)[C@@H](O)[C@]3(O5)C12)[C@H](CC(=O)O)C74C (stereo partly drawn),1.06
13,CO[C@H]1/C=C/C[C@@H](C)OC(=O)c2c(O)cc(O)cc2CC(=O)CCC1,0.98
14,C[C@]12C=CC(=O)NC1CCC1C2CC[C@@]2(C)C1CC[C@@H]2C(=O)Nc1cc(C(F)(F)F)ccc1C(F)(F)F (stereo partly drawn),0.91
15,O=c1c(-c2ccc(O)cc2)coc2c(C3O[C@H](CO)[C@@H](O)[C@H](O)[C@H]3O)c(O)ccc12 (stereo partly drawn),1.13
16,COc1ccc(-c2cc(=O)c3c(O)cc(OC)cc3o2)cc1,1.24
17,c1ccc(SCC2CCCNC2)cc1 (stereo not drawn),1.06
18,CCO[C@H]1OC(C(=O)OC)C(OC(=O)CCC(=O)O)[C@H](OC(=O)c2ccccc2)[C@@H]1OC(=O)c1ccccc1 (stereo partly drawn),1.07
19,CC(C)CCCC(C)C1CCC2C3CC[C@H]4CC(=O)CC[C@]4(C)C3CC[C@]12C (stereo partly drawn),0.97
20,CC(CCC(=O)O)[C@H]1CCC2C3C(C[C@H](O)[C@@]21C)[C@@]1(C)CC[C@@H](O)C[C@H]1C[C@H]3O (stereo partly drawn),0.98

row,SMILES,normalised cell number
1,C[C@@H]1CC[C@H]2C(C)(C)C3CC12CC[C@@]3(C)O (stereo partly drawn),0.91
2,COc1cc2c(cc1OC)C1C(=O)c3c(O)cc4c(c3OC1CO2)C=CC(C)(C)O4 (stereo not drawn),0.66
3,COC(=O)C1O[C@H](OCc2ccc(OC)cc2)[C@@H](OC(=O)c2ccccc2)[C@@H](OC(=O)c2ccccc2)C1O (stereo partly drawn),1.11
4,CCN1CC(CCN2CCOCC2)C(C(c2ccccc2)c2ccccc2)C1=O (stereo not drawn),0.81
5,CC(=O)OCC(=O)[C@@]1(O)CCC2C3C[C@H](C)C4=CC(=O)C=CC4(C)C3[C@@H](O)CC21C (stereo partly drawn),1.27
6,NC(=O)NCCCC(N)C(=O)O (stereo not drawn),1.08
7,CC(C)CC1OC23SCC(c4ccccc4)N2C(=O)C1C(C)(C)S3 (stereo not drawn),1.03
8,O=C(O)c1cn(C2CC2)c2cc(N3CCN(c4ccc(Cl)cc4Cl)CC3)c(F)cc2c1=O,0.98
9,C/C=C/C1=CC(=O)[C@H](O)[C@H]1O,1.07
10,COc1c(N2CC[C@@H](CN)C2)c(F)cc2c(=O)c(C(=O)O)cn(CCCN3C(=O)c4ccccc4C3=O)c12,1.1
11,O=C(O)CCC(=O)OC1C(CO)O[C@H](Sc2ccccc2)[C@H]2NC(=O)O[C@@H]12 (stereo partly drawn),1.06
12,C=C1OC(=O)[C@]2([C@H](C)C=C[C@H](O)[C@@H]2O)[C@@H]1O,0.99
13,CC(=O)O[C@H]1C[C@@]2(C)C(CCC3[C@@]4(C)C=CC(=O)[C@@H](C)C4[C@H](OC(C)=O)C(=O)[C@@]32C)/C1=C(/CCC=C(C)C)C(=O)O (stereo partly drawn),0.91
14,CC1CN(c2c(F)c(N)c3c(=O)c(C(=O)O)cn(C4CC4)c3c2F)C[C@H](C)N1 (stereo partly drawn),1.02
15,COC1=CC(=O)OC1(O)C(C)C (stereo not drawn),0.89
16,COCC1O[C@@H](OC)[C@@H](OCc2ccccc2)[C@@H](OCc2ccccc2)C1O (stereo partly drawn),1.01
17,Clc1ccc2ncc(Cl)nc2c1,1.05
18,O=Cc1ccccc1O[C@@H]1O[C@H](CO)[C@H](O)[C@@H](O)[C@H]1O,0.9
19,O=C(Nc1ccccc1)Nc1ccc(CO)cc1,1.01
